This passage reports outcome, Potency and activity, negative = inhibition results from PubChem BioAssay (Tox21).

Records with an inconclusive call do not appear. A call without a number means that no potency is given here. Calls of active or inactive are those of the source. Calls come from the whole dose curve; as a rule, active = well fitted curve in the direction sought with a large enough effect in the repeat runs; inconclusive = weak or mixed curves; inactive = no such curve, though single readings can be large; an effect the other way counts as inactive or inconclusive.

The first assay can be described thus: qHTS assay to identify small molecule antagonists of the retinoid acid receptor (RAR) signaling pathway - cell viability counter screen (AID 1159551). Note: nearly all actives have a fitted effect of over 35% in size. Particulars: C3RL4 cells viability, ATP luminescence (CellTiter-Glo), 6 h; series mostly up to 92.4 µM. In short, it runs like this: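 C3RL4 cells were seeded overnight at 37 C, then treated with compounds plus 1 uM (final) retinol for 6 h at 37 C. Viability was read as ATP by CellTiter-Glo luminescence after 30 min at room temperature.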
A general note: In qHTS, concentration-response curves come from the screen itself.
Consider `CO[C@]12C[C@@H](COC(=O)c3cncc(Br)c3)CN(C)[C@@H]1Cc1cn(C)c3cccc2c13`, for which the molecule was classed as inactive. On the same count and under the same terms, with `CC(=O)CC(C)C` the entry was “inactive”. Still for that read-out and setting: with `O=[N+]([O-])c1ccc(F)cc1F` the entry was “inactive”; with `Nc1c[n+](N2CCOCC2)no1`, “inactive”. Still for that read-out and setting: with `CC/C=C\CCOC(C)=O` the entry was “inactive”. Take `COC(=O)NN`: the result was inactive. Still for that read-out and setting: with `C1CN(CCOCCN2CCOCC2)CCO1` the entry was “inactive”; with `C[C@H]1C[C@@H](O)CC(C)(C)C1`, “inactive”; with `C=CCCCCCCCCC=O`, “inactive”. The same measure, in the same setting: the value for `CCCCCCCCCCCCN(CCCCCCCCCCCC)CCCCCCCCCCCC` was “inactive”.

In the case of `ClC(Cl)(Br)Br`, the call was inactive. Still for that read-out and setting: with `N=C(N)c1ccc2cc(OC(=O)c3ccc(N=C(N)N)cc3)ccc2c1` the entry was “inactive”; with `CCCCCCCCCCCCCCCCC`, “inactive”; with `CCOC(=O)c1c(C)n(C)c2ccc(O)cc12`, “inactive”. Consider `Cc1cc2c(cc1S(N)(=O)=O)S(=O)(=O)CCC2`, for which the call was inactive. The same measure, in the same setting: with `CCCCCCCCCCCC` the entry was “inactive”; with `CC(C)NC(=O)NC(C)C`, “inactive”.

A further assay can be described thus: qHTS assay to identify small molecule antagonists of the retinoic acid receptor (RAR) signaling pathway (AID 1159552; note: nearly all actives have a fitted effect of over 50% in size). Particulars: C3RL4 RARE luciferase reporter, retinol-stimulated, 6 h; series mostly up to 92.4 µM. In short, it runs like this: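 Retinol signaling pathway inhibitors screened in C3RL4 RARE-luciferase reporter cells seeded overnight at 37 C, then compounds added with 1 uM (final) retinol as pathway substrate. After 6 hr at 37 C, luciferase luminescence read after 30 min at room temperature.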
With `CS(=O)(=O)O`, the Potency result is “inactive”. Turning to `CCOC(C)(C)C`, the Potency entry was “inactive”.

Regarding `O=Cc1cccc([N+](=O)[O-])c1`, the Potency result was “inactive”. With `N=C(N)c1ccc(OCCCOc2ccc(C(=N)N)cc2)cc1`, the Potency entry was “inactive”. Turning to `NC(=O)COCCN1CCN(C(c2ccccc2)c2ccc(Cl)cc2)CC1` (configuration not stated), the Potency entry was “inactive”.

Take `C/C=C(\C)C#N`: the Potency result was “inactive”.

As for `CCCCCCOC(=O)CCCCC(=O)OCCCCCC`, the Potency entry is “inactive”. The same measure, in the same setting: the value for `C[C@@H]1CCN(C(=O)[C@H](CCCN=C(N)N)NS(=O)(=O)c2cccc3c2NC[C@H](C)C3)[C@@H](C(=O)O)C1` was “inactive”.

On to `CCc1nccnc1CC`, for which the activity, negative = inhibition is 7.06% [at 19 µM] (inactive). For `COC(C)(C)CCCC(C)CC=O` (configuration not stated), the Potency entry was “inactive”. As to `CCCc1cc(C(N)=S)ccn1`, the Potency result is “inactive”. With `O=C(O)CCCl`, the Potency entry was “inactive”. `O=C(O)c1ccccc1OP(=O)(O)O`: the Potency result is “inactive”. `Cn1cc(S(C)=O)c(=O)c2ccc(F)cc21` (configuration not stated): the Potency result is “inactive”. Same read-out and setting: with `O=c1[nH]c(=O)n([C@H]2C[C@H](O)[C@@H](CO)O2)cc1I` the entry was “inactive”; with `CC(=O)Nc1ccc(S(N)(=O)=O)cc1`, “inactive”. `C=C(C)C(=O)OCCCCCCCC(C)C`: the Potency entry is “inactive”. Same read-out and setting: the value for `CC(C)(CC(=O)O)C(=O)O` was “inactive”.

Regarding `CO[C@]12C[C@@H](COC(=O)c3cncc(Br)c3)CN(C)[C@@H]1Cc1cn(C)c3cccc2c13`, the Potency entry was “inactive”. Still for that read-out and setting: the value for `CC(=O)CC(C)C` was “inactive”; that for `O=[N+]([O-])c1ccc(F)cc1F` was “inactive”. Regarding `Nc1c[n+](N2CCOCC2)no1`, the Potency entry was “inactive”. Still for that read-out and setting: the value for `CC/C=C\CCOC(C)=O` was “inactive”; that for `COC(=O)NN` was “inactive”. Still for that read-out and setting: with `C1CN(CCOCCN2CCOCC2)CCO1` the entry was “inactive”; with `C[C@H]1C[C@@H](O)CC(C)(C)C1`, “inactive”. Take `C=CCCCCCCCCC=O`: the Potency result is “inactive”. Take `CCCCCCCCCCCCN(CCCCCCCCCCCC)CCCCCCCCCCCC`: the Potency entry was “inactive”. Consider `ClC(Cl)(Br)Br`, for which the Potency result is “inactive”. On to `N=C(N)c1ccc2cc(OC(=O)c3ccc(N=C(N)N)cc3)ccc2c1`, for which the Potency entry was “inactive”. In the case of `CCCCCCCCCCCCCCCCC`, the Potency entry was “inactive”. Regarding `CCOC(=O)c1c(C)n(C)c2ccc(O)cc12`, the Potency result is “inactive”. On the same count and under the same terms, the value for `Cc1cc2c(cc1S(N)(=O)=O)S(=O)(=O)CCC2` was “inactive”. The same measure, in the same setting: with `CCCCCCCCCCCC` the entry was “inactive”; with `CC(C)NC(=O)NC(C)C`, “inactive”.
